Compound activity from PubChem BioAssay.
Sampled rows, rich in hits. Any-hit rate of the full collection: about 9.2%.
ELG1 repair inh = blocks ELG1-dependent DNA repair in HEK293T cells; HEK293T ELG1-luciferase reporter, luminescence, 16 h; DNA damage induced by 5-fluorouridine; Potency, µM (titrated, usually from 46.1 µM), most hits filed as inhibitors; 2.3% of 330,000 active; AID 504467; further: nearly all actives have a fitted effect of over 55% in size
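Overnight (16 hr) co-exposure of 2,000 cells/well to 5-fluorouridine and compound at 37 °C preceded detection. Luciferase was quantified via ONE-Glo luminescence; loss of signal denotes inhibition.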
ELG1 genotox = genotoxicity induction in ELG1-luciferase HEK293T cells | Potency, µM (top dose mostly 46 µM), hits mostly activators | 1.3% of 330,000 active | AID 504466 | HEK293T ELG1-luciferase reporter, luminescence, 16 h; further: nearly all actives have a fitted effect of over 60% in size
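Step 1: seed 2,000 HEK293T ELG1-luciferase cells per well. Step 2: add compound or DMSO, incubate 16 hr at 37 °C. Step 3: ONE-Glo, 30 min at room temperature, read luminescence.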
Rab9 prom act = activators of Rab9 promoter; Huh7 Rab9 promoter-luciferase reporter, luminescence, 24 h; Potency, µM (highest dose often 9.22 µM), hits mostly activators; 2.8% of 320,000 active; AID 485297; further: nearly all actives have a fitted effect of over 60% in size
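Steps: seed 1500 Huh7 Rab9-luc cells per well, rest 2 h at 37 °C; add compound in DMSO; incubate 24 h; add luciferase reagent, 10 min ambient; read luminescence.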
NPC1 promoter act = activates the NPC1 promoter | Huh7 NPC1 promoter luciferase reporter, 24 h | Potency, µM (doses to about 9.22 µM), most hits filed as activators | 2.4% of 320,000 active; further: nearly all actives have a fitted effect of over 60% in size
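Quantitative HTS used a cell-based reporter: Huh7 cells stably bearing the NPC1 promoter upstream of luciferase were treated with compounds for 24 h, and promoter activation was read as luminescence.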
SMN2 splice enh = enhancers of SMN2 splice variant expression; HEK293 SMN2-luciferase splicing reporter, luminescence, 30-36 h; Potency, µM (highest dose often 46.1 µM), actives largely listed as activators; 2.8% of 210,000 active; AID 1458; further: nearly all actives have a fitted effect of over 55% in size
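HEK293 cells carry an SMN2 […]–luciferase reporter in which exon 7 inclusion puts luciferase in frame. Cells were plated 10-12 h before compound addition, then incubated 30-36 h at 37C. ONE-Glo luminescence was read; sodium butyrate at 4.5 mM final served as control.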
FLuc modulator = firefly luciferase modulation, counter-screen for miR-21 project; P08659; purified FLuc, Km substrates, luminescence inhibition; Potency, µM (highest dose often 57.5 µM), hits mostly inhibitors; 6.9% of 360,000 active; AID 588342; further: nearly all actives have a fitted effect of over 55% in size
Target sequence (P08659 whole entry, looked up): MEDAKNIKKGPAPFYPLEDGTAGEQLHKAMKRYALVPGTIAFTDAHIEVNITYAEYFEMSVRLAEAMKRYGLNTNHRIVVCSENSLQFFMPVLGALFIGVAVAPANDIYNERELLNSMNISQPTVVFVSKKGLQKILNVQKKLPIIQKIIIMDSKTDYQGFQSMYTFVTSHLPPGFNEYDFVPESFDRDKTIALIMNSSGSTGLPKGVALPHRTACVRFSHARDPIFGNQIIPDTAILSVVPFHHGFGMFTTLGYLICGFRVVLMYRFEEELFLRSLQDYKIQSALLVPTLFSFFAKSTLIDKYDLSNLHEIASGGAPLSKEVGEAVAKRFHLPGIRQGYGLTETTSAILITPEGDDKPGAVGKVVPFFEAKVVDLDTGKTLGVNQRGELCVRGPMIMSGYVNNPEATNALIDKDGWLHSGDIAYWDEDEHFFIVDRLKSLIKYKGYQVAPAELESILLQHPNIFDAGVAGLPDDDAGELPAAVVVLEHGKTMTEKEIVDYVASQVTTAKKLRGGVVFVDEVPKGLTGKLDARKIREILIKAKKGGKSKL
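Biochemical qHTS of compounds, final roughly 60 µM downward over six points, against 10 nM purified firefly luciferase using Km concentrations of substrates (10 uM D-luciferin, 10 uM ATP) in Tris acetate pH 7.5 buffer; luminescence output.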
Hits are given with their value; – = inactive; ? = inconclusive; · = no result given; [ ] = dose if it differs, or a comment. The call rests on the fitted dose curve; in most records, active means well fitted curve in the direction sought with a large enough effect; inconclusive means small, poorly fitted or top-dose-only effect, or another doubt; inactive means no such curve, though single readings can be large; an effect the other way counts as inactive or inconclusive.

SMILES | ELG1 repair inh | ELG1 genotox | Rab9 prom act | NPC1 promoter act | SMN2 splice enh | FLuc modulator
CCOC(=O)c1c(C)[nH]c(CCC(=O)Nc2cc(Cl)ccc2OC)c1C | · | · | · | · | · | –
CCOc1ccc(C2N3CC4(C(C)C)CN2CC(C(C)C)(C3)C4=O)cc1OC (centres undefined) | · | · | · | · | – | –
O=C1CC(c2ccc3c(c2)OCCO3)Oc2ccccc21 (centres undefined) | ? | ? | 2.82µM | 3.16µM | · | 21.3µM
Cc1ccc(NC(=O)C2CC2C)c(Cl)c1 (centres undefined) | ? | – | – | – | – | –
CN(C)/C=C(\C#N)C(=O)Nc1ccc(F)c(Cl)c1 | ? | ? | 3.2µM | 3.5µM | · | ?
COc1ccc(-c2nn(-c3ccccc3)cc2C(=O)Nc2ccc(C(=O)O)cc2)cc1 | – | – | – | – | · | 11µM
CCN(CC)c1ccc(/C=C(\C#N)c2ccccn2)cc1 | ? | ? | 0.13µM | 0.45µM | 1.4µM | 1.1µM
Cc1cc2c(s1)c1cnn(CC(=O)NCCc3ccccc3)c(=O)c1n2C | – | – | – | – | – | –
COC(=O)c1cc2ccc(OC)cc2c2cc(OC)c(OC)cc12 | 13µM | – | · | · | · | ·
CCCCc1nc2c(c3c1C[C@H](C)OC3)CN(C(=O)Nc1cccc(C#N)c1)CC2 | · | · | · | · | –[9.22 µM] | ·
Cc1nn(C)cc1/C=C/C(=O)c1cccs1 | ? | 18.4µM | ? | ? | ? | 5.36µM
CN(Cc1cccs1)C(=O)CCCc1c[nH]c2ccccc12 | ? | ? | 3.2µM | – | ? | 27µM
CC(C)OC(=O)c1cccc(C(=O)Nc2cccc(NC(=O)c3cccc(C(=O)OC(C)C)n3)n2)n1 | 8.2µM | – | – | – | – | –
CC(=O)c1cccc(Nc2ncnc3ccc(Br)cc23)c1 | 18µM | – | – | – | · | –
Cc1cc(C)c(NC(=O)CSc2nnc(SCC(=O)Nc3c(C)cc(C)cc3C)n2N)c(C)c1 | ? | – | – | – | – | –
O=C(Nc1ccc(NC(=O)C2CC2)nc1)c1cccc(F)c1 | ? | – | 4.5µM | ? | · | ?
CCOC(=O)C1C(=O)CC(C)(O)C(C(=O)OCC)C1c1ccc(C)s1 (centres undefined) | ? | – | ? | 4.47µM | – | –[2.3 µM]
Cc1nc(/N=C\c2ccc(N(C)C)cc2)sc1C | – | – | – | – | · | 0.3µM
CCOc1ccc(NC(=O)CSc2ncc3c(n2)-c2ccccc2N(C)S3(=O)=O)cc1 | · | · | · | · | · | –
Cc1cc(C)c2oc(-c3cccc(N)c3)nc2c1 | ? | ? | ? | 3.5µM | · | 3.8µM
COC(=O)N1CCC2(CCCN(C(=O)Nc3cccc(F)c3)C2)CC1 | · | · | · | · | – | ·
Cc1ccc(NC(=O)Cc2c[nH]c3ccccc23)cc1S(=O)(=O)N1CCCCCC1 | 21µM | – | – | – | –[1.84 µM] | –
O=C(N/N=C/c1oc(O)c2ccccc12)c1ccccc1O | – | – | – | – | – | 10.7µM
Cc1ccc(Nc2ccccc2)cc1 | – | – | – | – | – | –
Oc1ccc(C=Nc2ccccc2-c2nc3ccccc3[nH]2)c(O)c1 | ? | ? | ? | ? | 14µM | 4.8µM
SMILES | ELG1 repair inh | ELG1 genotox | Rab9 prom act | NPC1 promoter act | SMN2 splice enh | FLuc modulator
O=C(OCc1ccc(F)cc1)c1cc(=O)c2ccccc2o1 | – | – | – | – | · | 15µM
COc1ccc(-c2noc(CCC(=O)N3CCN(c4cccc(OC)c4)CC3)n2)cc1 | 25.9µM | – | · | · | · | ·
N#Cc1cccc(C(=O)Nc2cccc(S(=O)(=O)N3CCCC3)c2)c1 | – | – | – | – | · | –
Cc1ccc(N2CCN(C(=O)N3CCOCC3)CC2)cc1C | – | – | – | – | · | –
CN(C)c1ccc(N/C=C/C(=O)c2ccco2)cc1 | ? | ? | 2.8µM | 3.5µM | · | 0.27µM
CN(C(=O)CSc1nc2ccccc2n1CC(=O)NCc1ccc(F)cc1)c1ccc(F)cc1 | · | · | · | · | · | –
COc1ccccc1NC(=O)NNC(=O)c1ccc2ccccc2c1 | – | – | – | – | · | –
O=C(Nc1ccc2c(c1)OCO2)c1ccc(CN2CCOCC2)cc1 | ? | 18µM | – | ? | – | 15µM
Cc1nc(-c2ccccc2)nc2[nH]c(-c3ccccc3)cc(=O)c12 | ? | – | – | – | – | –
COc1ccc(-c2cc(=O)c3c(O)c(OC)c(OC)c(OC)c3o2)cc1 | · | · | · | · | – | ·
CCS(=O)(=O)c1nc(S(=O)(=O)c2ccc(Cl)cc2)c(N2CCC(O)CC2)s1 | – | – | – | – | · | –
COc1ccc(-n2ncc(C(=O)Nc3ccc4c(c3)OCO4)c2C2CCN(C(=O)OC(C)(C)C)CC2)cc1 | · | · | · | · | · | –
OC(COCC1COc2ccccc2O1)CN1CCN(c2ccccc2F)CC1 (centres undefined) | – | – | – | – | – | –
CCc1sc(Nc2cccc(Cl)c2)nc1-c1cc2cccc(OC)c2oc1=O | · | · | · | · | · | –
N#CCC(=O)Nn1c(=S)[nH]c2ccccc2c1=O | – | – | – | – | – | –
COc1c(C)cc(S(=O)(=O)Nc2cccc(-c3ccc(N4CCOCC4)nn3)c2)c(C)c1C | · | · | · | · | · | 15µM
COc1ccc(OCc2cc(C(=O)NCC3CCOCC3)no2)c(Cl)c1 | ? | ? | ? | ? | · | 13µM
COc1ccc(C(CC(=O)O)NS(=O)(=O)c2ccc3c(c2)NC(=O)CO3)cc1 (centres undefined) | – | – | – | – | · | –
Cn1c(O)c(N=NC(=O)CNC(=O)c2ccccc2)c2ccccc21 | – | – | – | – | · | –
O=C(C1CCCCC1)N1CCN(c2nc(-c3ccc(F)cc3)cs2)CC1 | 21µM | – | – | – | – | ?
CCN(CC)CCN(C(=O)c1ccc2c(c1)OCCO2)c1nc2cc3c(cc2s1)OCO3 | – | – | – | – | · | –
NC(=O)c1ccccc1N/C=C/C(=O)c1ccccc1 | ? | 0.92µM | 0.56µM | 0.56µM | 7.1µM | 0.85µM
Cc1cc(NC(=O)CSc2nnc(-c3cccc(Cl)c3)o2)no1 | – | – | – | – | · | –
O=c1c2c3c(sc2nc2n1CCCC2)CCC3 | – | – | – | – | – | –
CCN(CC(=O)NCc1ccc(Cl)cc1)C(=O)C(C)Sc1ccccc1 (centres undefined) | ? | – | – | – | · | –
CN(C)c1ccc(N/C=C/C(=O)c2ccc(F)cc2)cc1 | ? | 2.1µM | 2.5µM | 3.2µM | 10µM | 0.48µM
CCN(CC)C(=O)CSc1nc(N)c(C(=O)Nc2ccc(OC)cc2)s1 | ? | – | – | – | – | 23.9µM
Cc1ccc2[nH]c3c(c2c1)CCC3=O | ? | ? | – | – | – | –
